In all, about 33,000 sequences were measured (“E-score (-0.5 to 0.5)”: median about -0.041, highest 2% from about 0.37 on). The sample holds the highest values, similar sequences and a random draw of the others, so the mix is not that of the screen.
target: T1, Ecm22 (UniProt Q05958); assay: PBM E-score (8-mer binding enrichment) (E-score (-0.5 to 0.5)); higher = stronger / more preferred TF binding; conditions: protein concentration: 200 nM; construct: GST-full length
T1 sequence: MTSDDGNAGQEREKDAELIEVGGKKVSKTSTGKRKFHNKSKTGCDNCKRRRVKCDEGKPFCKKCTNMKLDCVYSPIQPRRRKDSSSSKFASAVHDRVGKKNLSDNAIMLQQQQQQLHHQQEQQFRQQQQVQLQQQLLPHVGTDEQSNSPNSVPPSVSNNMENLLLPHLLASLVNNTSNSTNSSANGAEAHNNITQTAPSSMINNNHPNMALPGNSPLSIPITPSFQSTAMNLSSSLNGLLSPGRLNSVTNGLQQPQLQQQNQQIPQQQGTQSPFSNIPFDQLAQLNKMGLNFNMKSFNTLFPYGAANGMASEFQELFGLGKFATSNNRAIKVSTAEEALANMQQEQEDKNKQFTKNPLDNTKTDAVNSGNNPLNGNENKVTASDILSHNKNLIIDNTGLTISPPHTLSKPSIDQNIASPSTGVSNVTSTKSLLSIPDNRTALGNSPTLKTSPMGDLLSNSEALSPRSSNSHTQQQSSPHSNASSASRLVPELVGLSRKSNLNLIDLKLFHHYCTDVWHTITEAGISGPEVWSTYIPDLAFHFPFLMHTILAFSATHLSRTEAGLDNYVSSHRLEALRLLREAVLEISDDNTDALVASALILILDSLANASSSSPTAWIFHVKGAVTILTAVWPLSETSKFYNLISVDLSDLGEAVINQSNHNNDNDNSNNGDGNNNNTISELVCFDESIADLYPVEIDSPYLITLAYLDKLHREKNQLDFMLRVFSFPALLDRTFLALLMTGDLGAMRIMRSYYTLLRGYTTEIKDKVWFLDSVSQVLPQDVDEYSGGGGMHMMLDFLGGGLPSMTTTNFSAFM
In short: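 Universal all-10-mer Agilent arrays, double-stranded by primer extension on fresh or once-stripped slides, were probed with about 100-200 nM GST-tagged yeast transcription factors made by PURExpress. Fluorescent anti-GST detected bound protein, and masliner normalised the scans. E-scores from the Universal PBM Analysis Suite were given to each ungapped eight-base word pooled with its reverse complement.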

First: GCCGGCGA
Second: TAGACCGA
The “PBM E-score” value of the first is lower: -0.117 for the first, 0.175 for the second.

Compared with AGAGAGCT, AAGCATTC is higher in “PBM E-score” value: -0.169 for the first, -0.157 for the second.

Compared with CGTGCGCA, CACAGTTC is higher in “PBM E-score” value: -0.0738 for the first, -0.0557 for the second.

Going from CGAGTACA to CGCTAACA, the “PBM E-score” value falls from 0.246 to 0.0557.

First: AGTACGTC
Second: AGTACGCC
The “PBM E-score” value of the first is higher: 0.0542 for the first, -0.0213 for the second.

Going from TGCACGAA to TGTACAAA, the “PBM E-score” value falls from 0.109 to -0.0698.

Going from AGTACGAC to TGTACGAA, the “PBM E-score” value rises from 0.443 to 0.48.

Compared with CCGACCAA, CAAGTATG is lower in “PBM E-score” value: 0.105 for the first, -0.112 for the second.

First: ATCTCACG
Second: ATACGGTC
The “PBM E-score” value of the first is lower: -0.0833 for the first, 0.383 for the second.

Going from AAACGGCG to ACACGGTG, the “PBM E-score” value falls from 0.391 to -0.0453.

Going from AAACGGCT to AAACGGTA, the “PBM E-score” value rises from 0.259 to 0.287.

Going from AGACGGTG to ATACGGTG, the “PBM E-score” value rises from -0.132 to 0.388.

Compared with AAACGGTC, ACACGGTC is lower in “PBM E-score” value: 0.293 for the first, -0.0081 for the second.

First: AAACGGTG
Second: AAACGGCC
The “PBM E-score” value of the first is higher: 0.376 for the first, 0.29 for the second.

First: CTACGGTC
Second: ATGCAAAG
The “PBM E-score” value of the first is higher: 0.0518 for the first, 0.0339 for the second.

Going from AAAAATGA to AGGCTCAG, the “PBM E-score” value falls from -0.0643 to -0.211.

First: GTTAGGGA
Second: AGGTGCTG
The “PBM E-score” value of the first is higher: 0.0493 for the first, -0.371 for the second.

Going from AGCATACT to CCGGACCA, the “PBM E-score” value rises from 0.0121 to 0.0404.

First: AGGGAACG
Second: CGGGAACC
The “PBM E-score” value of the first is higher: 0.465 for the first, 0.0199 for the second.

Going from CGGGAACG to CGGGAACA, the “PBM E-score” value falls from 0.456 to 0.165.

Compared with AGGGAACA, AGGGAACC is higher in “PBM E-score” value: -0.166 for the first, 0.00984 for the second.

Compared with AAAGGAGT, GTTTCCTA is higher in “PBM E-score” value: -0.131 for the first, 0.0344 for the second.

Going from GCGGCTAA to AAATCTGA, the “PBM E-score” value falls from -0.034 to -0.168.

Compared with CCTTGGCG, CATACCAG is higher in “PBM E-score” value: -0.159 for the first, -0.0569 for the second.

Going from GGTACCAC to TGTACCAA, the “PBM E-score” value rises from -0.137 to 0.036.

First: CGTACCAA
Second: CGTACCAC
The “PBM E-score” value of the first is lower: 0.444 for the first, 0.446 for the second.

Compared with AGTACCAG, AGTACCAC is higher in “PBM E-score” value: -0.14 for the first, 0.0416 for the second.

First: AGTACCAA
Second: CGTACCAG
The “PBM E-score” value of the first is lower: -0.119 for the first, 0.397 for the second.

Going from TCCCTAAA to CGCACGTC, the “PBM E-score” value rises from -0.00662 to 0.00508.

Compared with TAGGGATA, GCAGTAAA is higher in “PBM E-score” value: -0.165 for the first, -0.0139 for the second.

Compared with CGAACGCA, GCTTCCCC is lower in “PBM E-score” value: 0.242 for the first, -0.098 for the second.

Going from CAAAGCCA to TCTACGAA, the “PBM E-score” value rises from -0.0435 to 0.312.

Compared with GCTACGAA, ACTACGAC is lower in “PBM E-score” value: 0.429 for the first, 0.329 for the second.

Going from CCTACGAA to GCTACGAC, the “PBM E-score” value rises from 0.192 to 0.426.

First: CCTACGAC
Second: CCTCTCAA
The “PBM E-score” value of the first is higher: 0.232 for the first, -0.127 for the second.

Going from ATAGTATG to ATAGTATA, the “PBM E-score” value rises from 0.0828 to 0.211.

First: ATCGTATA
Second: ATCGTGTA
The “PBM E-score” value of the first is higher: 0.488 for the first, 0.25 for the second.

First: ATAGTATC
Second: AGCGTATC
The “PBM E-score” value of the first is higher: 0.127 for the first, 0.0945 for the second.

First: ATCGTATG
Second: ATCGTATC
The “PBM E-score” value of the first is higher: 0.438 for the first, 0.418 for the second.

Going from CTCGTATC to AGCGTATG, the “PBM E-score” value falls from 0.478 to 0.136.

Going from CACGTATC to CGCGTATC, the “PBM E-score” value rises from 0.132 to 0.232.

Compared with TCTGCTCA, TCGAGCGA is higher in “PBM E-score” value: -0.168 for the first, 0.0676 for the second.

Going from ATATCAAC to CCAGTTGC, the “PBM E-score” value falls from -0.103 to -0.196.

Going from ACTGGCCA to CAGAGTCA, the “PBM E-score” value falls from -0.206 to -0.226.

Going from GCAGAGAC to AGTATAGA, the “PBM E-score” value rises from -0.357 to 0.16.

Compared with AGTATAGC, CGTATAGC is higher in “PBM E-score” value: 0.0261 for the first, 0.477 for the second.

Compared with CCTATAGC, GGTATAGA is higher in “PBM E-score” value: -0.248 for the first, -0.0121 for the second.

First: CGTATAGA
Second: ACATGGGC
The “PBM E-score” value of the first is higher: 0.458 for the first, -0.263 for the second.

Going from GAAGTCCC to ACGTTCGC, the “PBM E-score” value rises from -0.172 to 0.157.

Going from GAAATTGC to ACACATTA, the “PBM E-score” value rises from 0.0049 to 0.031.

Going from CCACGAGG to GTGTCGGA, the “PBM E-score” value rises from 0.00398 to 0.0575.

Going from ATGTCGTC to ATGTCGTG, the “PBM E-score” value falls from 0.0394 to 0.0288.

First: CTGTCGTC
Second: CTGTCGTA
The “PBM E-score” value of the first is lower: 0.161 for the first, 0.453 for the second.

Going from GTGTCGCA to GTGTCGTA, the “PBM E-score” value rises from 0.162 to 0.445.

Compared with ATGTCGTA, CTGTCGAA is lower in “PBM E-score” value: 0.446 for the first, -0.00303 for the second.

Going from AACCAATT to ATCTACCC, the “PBM E-score” value rises from -0.233 to 0.0111.

Compared with CATTACGA, CTTTACCA is lower in “PBM E-score” value: 0.289 for the first, -0.226 for the second.

First: GTTTACTA
Second: CTTTACGA
The “PBM E-score” value of the first is lower: 0.182 for the first, 0.464 for the second.

First: ATTTACGA
Second: CTTTACGC
The “PBM E-score” value of the first is higher: 0.453 for the first, 0.211 for the second.

First: TATTACGA
Second: AATTACGA
The “PBM E-score” value of the first is higher: 0.389 for the first, 0.361 for the second.

Going from GTTTACGA to ATTTACGG, the “PBM E-score” value falls from 0.46 to 0.31.

First: GTTTACAA
Second: ATTTACGC
The “PBM E-score” value of the first is higher: 0.19 for the first, 0.0401 for the second.

Going from CGGACTGC to ATTCTATA, the “PBM E-score” value rises from -0.0684 to -0.00057.

Compared with CTACTGCA, AGAGGAAG is lower in “PBM E-score” value: -0.158 for the first, -0.167 for the second.

First: ATCACTAA
Second: AAAGGGTC
The “PBM E-score” value of the first is higher: -0.0903 for the first, -0.109 for the second.

Compared with ATCATAGC, AGTCCCAG is higher in “PBM E-score” value: -0.0799 for the first, -0.0584 for the second.

First: GAAGAAGA
Second: GGGTCCTA
The “PBM E-score” value of the first is higher: -0.0416 for the first, -0.218 for the second.

Going from TGGGACCA to GAAGGTTA, the “PBM E-score” value rises from -0.27 to -0.016.

Compared with ACGAGCAA, ACGAGCTC is higher in “PBM E-score” value: 0.288 for the first, 0.39 for the second.

First: GCGAGCTA
Second: AGGAGCTG
The “PBM E-score” value of the first is higher: 0.248 for the first, -0.288 for the second.

Compared with ACGAGCTG, CCGAGCTA is lower in “PBM E-score” value: 0.411 for the first, 0.101 for the second.

Going from AAGAGCTG to CCGAGCTC, the “PBM E-score” value rises from -0.264 to 0.219.

Compared with ACGAGCAT, ACGAGCAG is higher in “PBM E-score” value: 0.365 for the first, 0.383 for the second.

First: AGGAGCTC
Second: ACGAGCTA
The “PBM E-score” value of the first is lower: -0.0307 for the first, 0.39 for the second.

Going from GAAGTATC to ACTTCACG, the “PBM E-score” value falls from 0.0371 to -0.0496.

Going from ATATGGAT to ACGGTTTA, the “PBM E-score” value falls from 0.133 to 0.0698.

First: CAACTCTC
Second: AGTCCGAA
The “PBM E-score” value of the first is lower: -0.11 for the first, 0.0505 for the second.

First: CGTTTCGA
Second: AGTCGTAA
The “PBM E-score” value of the first is lower: 0.202 for the first, 0.395 for the second.

Compared with CGTCGTCA, AGTCGTGA is lower in “PBM E-score” value: 0.0778 for the first, 0.0257 for the second.

Compared with CGTCGTAA, GGTCGTGA is lower in “PBM E-score” value: 0.446 for the first, -0.0346 for the second.

Going from CGTCGTGA to GGTCGTCA, the “PBM E-score” value falls from 0.117 to 0.0226.

Going from GGTCGTAA to AGTCGTCA, the “PBM E-score” value falls from 0.417 to -0.236.

Going from TGGCGTAA to TGTCGTAA, the “PBM E-score” value rises from 0.0429 to 0.428.

Going from TATCGTAA to CGCGAGAG, the “PBM E-score” value falls from 0.363 to 0.233.

First: ACGGTAGC
Second: ACAATCGC
The “PBM E-score” value of the first is lower: -0.00152 for the first, 0.226 for the second.

Compared with AAGTTTTC, AGCCTGGC is lower in “PBM E-score” value: 0.0919 for the first, -0.142 for the second.
